In PubChem BioAssay AID1224921 (Broad Institute, 2016):
Out of some 1,400 compounds screened, about 350 (25%) were called active. Roughly 2% stayed inconclusive and do not appear here. How the calls were made is not given here. These entries were drawn from the full list. Entries with a potency or affinity are not part of this list.

Assay: C. difficile growth inhibition, confirmation, 4-point retest (AID 1224921);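 further: plate controls were DMSO wells for no effect and levofloxacin 16 µg/mL wells for full effect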
Conditions: Clostridioides difficile clinical isolate growth, OD600, 24 h, hits give low values; at 30 µM unless noted

Max activity, inactive:
CCCN(C)C[C@H]1Oc2cc(C#CCC3CCCC3)ccc2S(=O)(=O)N([C@@H](C)CO)C[C@H]1C 28.1% [at 8 µM]
CCCN1C[C@H](C)[C@@H](OC)CN(C)C(=O)c2ccc(NC(=O)c3ccc(F)cc3)cc2OC[C@@H]1C -10.8% [at 1.95 µM]
CO[C@@H]1CN(C)C(=O)c2cc(NC(C)=O)ccc2OC[C@@H](C)N(Cc2nccs2)C[C@@H]1C 17.3%
O=C(C[C@@H]1C[C@H]2c3cc(NC(=O)NC4CCCC4)ccc3O[C@H]2[C@@H](CO)O1)NCc1ccccc1F -6.86% [at 1.95 µM]
CO[C@H]1CN(C)C(=O)c2ccc(NC(C)=O)cc2OC[C@H](C)N(C(=O)c2ccccc2F)C[C@@H]1C -11.1% [at 0.5 µM]
C[C@@H]1CN([C@H](C)CO)S(=O)(=O)c2ccc(/C=C/c3ccccc3)cc2O[C@@H]1CN(C)C(=O)Nc1cc(F)ccc1F 35.6%
CO[C@H]1CN(C)C(=O)c2cc(NC(=O)C3CCC3)ccc2OC[C@@H](C)N(Cc2ccc(F)cc2)C[C@@H]1C 29.4%
CCC(=O)N1C[C@@H](C)[C@H](OC)CN(C)C(=O)c2ccc(NC(=O)c3cc(C)on3)cc2OC[C@@H]1C -1.88% [at 1.95 µM]
C[C@@H](NC(=O)C[C@H]1C=C[C@@H](NC(=O)CN2CCOCC2)[C@H](CO)O1)c1ccccc1 -14.1% [at 8 µM]
CCC(=O)Nc1ccc2c(c1)C(=O)N(C)C[C@H](OC)[C@H](C)CN(C(=O)CN1CCOCC1)[C@@H](C)CO2 -5.93% [at 8 µM]
COc1cccc(NC(=O)N[C@H]2C=C[C@H](CC(=O)NCc3ccncn3)O[C@@H]2CO)c1 -9.51% [at 0.5 µM]
CCCC#Cc1ccc2c(c1)O[C@@H](CN(C)Cc1ccncc1)[C@@H](C)CN([C@H](C)CO)S2(=O)=O 33.3%
CO[C@H]1CN(C)C(=O)c2cc(NC(C)=O)ccc2OC[C@@H](C)N(CC2CCCCC2)C[C@H]1C -7.37% [at 1.95 µM]
O=C(N[C@H]1C=C[C@@H](CC(=O)N2CCc3ccccc3C2)O[C@H]1CO)C1CC1 -11.9% [at 1.95 µM]
Cc1ccc(-c2ccc3c(c2)O[C@H](CN(C)C(=O)NC(C)C)[C@H](C)CN([C@@H](C)CO)S3(=O)=O)cc1 20.5%
Cc1ccc(-c2ccc3c(c2)O[C@H](CN(C)Cc2ccncc2)[C@@H](C)CN([C@@H](C)CO)S3(=O)=O)cc1 32.6%
C/C=C/c1cnc2c(c1)C(=O)N([C@@H](C)CO)C[C@H](C)[C@H](CN(C)Cc1ccc(F)cc1)O2 9.72%
O=C(N[C@H]1C=C[C@@H](CC(=O)N2CCc3ccccc3C2)O[C@@H]1CO)C1CC1 -6.96%
CC(C)C#Cc1ccc2c(c1)O[C@@H](CN(C)Cc1cccnc1)[C@H](C)CN([C@H](C)CO)S2(=O)=O 36.4%
COc1ccc(-c2ccc([C@@H]3[C@H](C#N)N(C(=O)C4CCCC4)[C@H]3CO)cc2)cc1 -7.24% [at 1.95 µM]
C/C=C/c1cnc2c(c1)C(=O)N([C@H](C)CO)C[C@H](C)[C@H](CN(C)Cc1ccc(F)cc1)O2 14.8%
COc1cccc(-c2ccc3c(c2)O[C@H](CN(C)Cc2ccncc2)[C@@H](C)CN([C@@H](C)CO)S3(=O)=O)c1 21.8% [at 35 µM]
CO[C@H]1CN(C)C(=O)c2cc(NC(=O)c3cccc(F)c3)ccc2OC[C@@H](C)N(C(C)=O)C[C@H]1C 19% [at 8 µM]
CC(C)CC#Cc1ccc2c(c1)O[C@H](CN(C)Cc1cccnc1)[C@@H](C)CN([C@@H](C)CO)S2(=O)=O 39.7%
CO[C@H]1CN(C)C(=O)c2cc(NC(=O)Nc3cccc(F)c3)ccc2OC[C@@H](C)N(C)C[C@H]1C -11.4% [at 1.95 µM]
C[C@H](CO)N1C[C@H](C)[C@@H](CN(C)Cc2cccnc2)Oc2cc(C#CC3CCCCC3)ccc2S1(=O)=O 30.4%
O=C(C[C@H]1C[C@@H]2c3cc(NC(=O)Nc4ccc(F)cc4)ccc3O[C@@H]2[C@H](CO)O1)NC1CCCCC1 16%
CCCC(=O)Nc1ccc2c(c1)OC[C@@H](C)N(Cc1ccncc1)C[C@H](C)[C@H](OC)CN(C)C2=O 14.1%
O=C(C[C@@H]1C[C@H]2c3cc(NC(=O)Nc4ccc(C(F)(F)F)cc4)ccc3O[C@H]2[C@@H](CO)O1)NC1CCCCC1 -15.4% [at 1.95 µM]
CO[C@H]1CN(C)C(=O)c2cc(NC(=O)c3ccccc3)ccc2OC[C@H](C)N(C(=O)CN(C)C)C[C@H]1C -13% [at 1.95 µM]
CO[C@@H]1CN(C)C(=O)c2cc(NC(=O)c3cc(C)on3)ccc2OC[C@@H](C)N(C(C)=O)C[C@@H]1C -12.6% [at 1.95 µM]
O=C(C[C@H]1CC[C@H]2[C@@H](COC[C@H](O)CN2Cc2cc(F)ccc2F)O1)NCc1ccc(F)cc1 -6.27%
O=C(C[C@H]1CC[C@H]2[C@@H](COC[C@@H](O)CN2Cc2cc(F)ccc2F)O1)NCc1ccc(Cl)cc1 12.5%
C[C@H](CO)N1C[C@H](C)[C@H](CN(C)C)Oc2cc(-c3ccccc3F)ccc2S1(=O)=O -3.75% [at 1.95 µM]
COc1ccc(S(=O)(=O)Nc2cccc3c2O[C@@H](CN(C)S(=O)(=O)c2c(C)noc2C)[C@H](C)CN([C@H](C)CO)C3=O)cc1 14.4%
Cc1ccc(-c2ccc3c(c2)O[C@@H](CN(C)Cc2ccncc2)[C@@H](C)CN([C@@H](C)CO)S3(=O)=O)cc1 21.6%
CCC(=O)Nc1ccc2c(c1)OC[C@@H](C)N(CC1CCCCC1)C[C@H](C)[C@H](OC)CN(C)C2=O 11.5%
CC(C)[C@@H](C)NC(=O)N(C)C[C@@H]1OCc2ccccc2-c2ccccc2C(=O)N([C@@H](C)CO)C[C@H]1C 34.8%
